Source: PubChem
This is one part of a sample in which hits are shown more often than they occur.
C diff growth – C. difficile growth inhibitors, primary screen, HTS; Clostridium difficile clinical isolate growth, OD600, 24 h; active compounds read low; growth activity, negative = inhibition, % at 16 µg/mL (by protocol); 0.25% of 86,000 active; AID 1259249, 2017;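 active = mean growth activity at or below -80% and every replicate also at or below -80%; inconclusive = mean at or below -80% but some replicate above -80%; inactive = mean growth activity above -80%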;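 also: 0% = DMSO wells and -100% = levofloxacin 16 µg/mL wells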
T cruzi growth-1 – T. cruzi intracellular proliferation inhibitors, primary screen, cell-based, beta-gal Tulahuen parasites, NIH3T3 host, luminescence | T. cruzi beta-gal in NIH3T3, GalScreen luminescence, 90 h | inhibition, % at 8.34 µM | 5.9% of 77,000 active;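 active = mean inhibition above about 93%, with at least 55% of replicates each passing it, limit read from the data, passing the limit was not always enough; inconclusive = only one of those two conditions holds; inactive = neither condition holds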
T cruzi growth-2 – T. cruzi intracellular proliferation inhibitors, confirmation, cell-based, NIH3T3 host, beta-gal parasite, luminescence, cherry-pick | shares compounds with T cruzi growth-1 | AID 651739, 2012 | inhibition, % at 8.35 µM | T. cruzi beta-gal in NIH3T3, GalScreen luminescence, 90 h | 72% of 5,600 active;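 active = mean replicate inhibition above about 95% and at least 55% of replicates individually reaching it, limit read from the data; inconclusive = only one of the two criteria is met; inactive = neither criterion is met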
T cruzi growth-3 – inhibitors of intracellular T. cruzi replication, confirmation, NIH3T3 host cells, beta-gal parasites, cherry-pick, set 2 | shares compounds with T cruzi growth-1 | T. cruzi beta-gal in NIH3T3, GalScreen luminescence, 90 h | inhibition, % at 2.09 µM | 21% of 5,600 active | AID 651740, 2012;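 active = mean inhibition above about 95%, with at least 55% of replicates also reaching it, limit read from the data; inconclusive = meets just one of the two conditions; inactive = meets neither condition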;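 also: plate controls were neutral control median for no effect and positive control median for full effect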
NIH3T3 tox – cytotoxicity in mouse NIH/3T3 fibroblasts, confirmation, cytotoxicity control for T. cruzi proliferation inhibitor project, cell-based, cherry-pick, single point; shares compounds with T cruzi growth-1; NIH/3T3 viability, CellTiter-Glo ATP luminescence, 90 h; cytotoxicity (signal decrease), % at 8.35 µM; 14% of 5,600 active;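 active = mean signal decrease across replicates above about 35% based on untreated-well scatter, with enough replicates individually passing, limit read from the data; inconclusive = no rule stated though some were filed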;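 also: 0% = median of neutral control wells and 100% = median of positive control wells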
NIH3T3 tox 2 – NIH/3T3 fibroblast cytotoxicity, confirmation, cytotoxicity control, cell-based, cherry-pick, single point, set 2; NIH/3T3 viability, CellTiter-Glo ATP luminescence, 90 h; inhibition, % at 24.9 µM; shares compounds with T cruzi growth-1; 56% of 5,600 active;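 active = mean loss of cell viability signal at or above a set limit, and enough replicates individually reaching it; inconclusive = meets only the mean limit or only the replicate share; inactive = meets neither condition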;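 also: 0% = median of neutral control wells and 100% = median of positive control wells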
Numbers without * were called inactive; ? = inconclusive; . = no result given.

SMILES | C diff growth | T cruzi growth-1 | T cruzi growth-2 | T cruzi growth-3 | NIH3T3 tox | NIH3T3 tox 2
C[C@H]1CN([C@@H](C)CO)C(=O)Cc2cc(NS(=O)(=O)c3cccs3)ccc2O[C@@H]1CN(C)C(=O)Nc1ccc2c(c1)OCO2 | -3 | 36 | . | . | . | .
C/C=C/c1ccc([C@@H]2[C@@H](CN(C)C(=O)c3ccccn3)N(C(C)=O)[C@H]2CO)cc1 | -4 | 31 | . | . | . | .
C[C@H]1CN([C@@H](C)CO)S(=O)(=O)c2ccc(-c3ccncc3)cc2O[C@@H]1CN(C)C(=O)Nc1ccc(C(F)(F)F)cc1 | 1 | 102* | 104* | 85 | 29 | 79*
C[C@@H]1CN([C@@H](C)CO)C(=O)c2cc(NS(=O)(=O)c3ccccc3)ccc2O[C@@H](C)CCCCO[C@H]1CN(C)S(=O)(=O)c1cn(C)cn1 | -3 | 17 | . | . | . | .
C[C@H](CO)N1C[C@H](C)[C@H](CN(C)C(=O)Nc2ccnc(N3CCOCC3)c2)OCc2ccccc2-c2c(n(C)c3ccccc23)C1=O | -14 | . | . | . | . | .
CO[C@@H]1CN(C)C(=O)c2cc(NC(C)=O)ccc2OC[C@@H](C)N(Cc2cccnc2)C[C@@H]1C | 0 | 20 | . | . | . | .
COc1ccc(S(=O)(=O)N(C)C[C@@H]2OCCCC[C@H](C)Oc3ccc(NC(=O)Nc4ccc(F)cc4)cc3C(=O)N([C@H](C)CO)C[C@@H]2C)cc1 | 5 | 115* | 102* | 57 | -5 | -7
C[C@H](CO)N1C[C@H](C)[C@H](CN(C)C(=O)Nc2ccccc2)OCc2ccccc2-c2ccccc2C1=O | . | 44 | . | . | . | .
C[C@@H]1CCCCO[C@@H](CN(C)C(=O)Nc2cccc3ccccc23)[C@@H](C)CN([C@@H](C)CO)C(=O)c2cc(NC(=O)C3CCCCC3)ccc2O1 | 18 | ? | 110* | 69 | -5 | 0
CC(C)NC(=O)N(C)C[C@H]1OCCCC[C@H](C)Oc2ccc(NC(=O)C3CCCCC3)cc2C(=O)N([C@H](C)CO)C[C@@H]1C | 1 | 31 | . | . | . | .
COc1ccc(S(=O)(=O)N(C)C[C@@H]2OCCCC[C@H](C)Oc3ccc(NC(=O)Nc4ccc(F)cc4)cc3C(=O)N([C@@H](C)CO)C[C@H]2C)cc1 | 4 | 64 | . | . | . | .
COc1ccc(S(=O)(=O)Nc2ccc3c(c2)C(=O)N([C@H](C)CO)C[C@H](C)[C@@H](CN(C)Cc2ccc(C(F)(F)F)cc2)OCCCC[C@@H](C)O3)cc1 | -2 | 98* | 102* | 38 | 9 | 84*
C[C@@H]1CCCCO[C@@H](CN(C)C(=O)Nc2ccc3c(c2)OCO3)[C@H](C)CN([C@H](C)CO)C(=O)c2cc(NC(=O)NC3CCCCC3)ccc2O1 | 2 | ? | 108* | 31 | -13 | -2
C[C@@H]1CN([C@@H](C)CO)S(=O)(=O)c2ccc(-c3ccc(F)cc3)cc2O[C@H]1CN(C)C(=O)C1CC1 | -7 | -105 | . | . | . | .
COc1ccc(CN(C)C[C@H]2OCCCC[C@H](C)Oc3ccc(NS(=O)(=O)c4ccc(OC)cc4)cc3C(=O)N([C@H](C)CO)C[C@@H]2C)cc1 | 0 | 20 | . | . | . | .
COc1ccc(CN(C)C[C@@H]2OCCCC[C@@H](C)Oc3ccc(NC(=O)Nc4ccc(OC)cc4)cc3C(=O)N([C@@H](C)CO)C[C@H]2C)cc1 | . | 83 | . | . | . | .
C[C@@H]1CN([C@H](C)CO)S(=O)(=O)c2ccc(C#Cc3ccccc3)cc2O[C@@H]1CN(C)S(=O)(=O)c1ccccc1F | -1 | 122* | 105* | 106* | 25 | 52*
CS(=O)(=O)N1[C@@H]2c3cccc(=O)n3C[C@H]1[C@H](CO)[C@H]2C(=O)NCc1ccccc1 | -4 | -30 | . | . | . | .
COc1cccc(S(=O)(=O)N(C)C[C@@H]2Oc3ncc(C#CCC(C)C)cc3C(=O)N([C@@H](C)CO)C[C@@H]2C)c1 | -3 | 82 | . | . | . | .
C[C@H](CO)N1C[C@H](C)[C@@H](CN(C)CC2CC2)OCCCC[C@H](C)Oc2ccc(NC(=O)Nc3ccc(C(F)(F)F)cc3)cc2C1=O | 9 | 57 | . | . | . | .
C[C@@H]1CN([C@@H](C)CO)C(=O)c2cc(NC(=O)C3CCCCC3)ccc2O[C@@H](C)CCCCO[C@H]1CN(C)C(=O)Nc1cccc2ccccc12 | -4 | 70 | . | . | . | .
CCNC(=O)[C@H]1[C@H](CO)[C@H]2Cn3c(ccc(-c4ccccc4F)c3=O)[C@@H]1N2CCC(F)(F)F | -3 | 6 | . | . | . | .
CC(=O)N1[C@H](CO)[C@@H](c2ccccc2)[C@@H]1CN(CC1CCC1)C(=O)CN(C)C | 1 | 27 | . | . | . | .
COc1ccc(CN(C)C[C@@H]2OCCCC[C@@H](C)Oc3ccc(NC(=O)Nc4ccc(C(F)(F)F)cc4)cc3C(=O)N([C@@H](C)CO)C[C@@H]2C)cc1 | -43 | 77 | . | . | . | .
O=C(C[C@H]1CC[C@H]2[C@@H](COC[C@H](O)CN2C(=O)c2ccncc2)O1)NCc1cccc(F)c1 | 4 | -36 | . | . | . | .
SMILES | C diff growth | T cruzi growth-1 | T cruzi growth-2 | T cruzi growth-3 | NIH3T3 tox | NIH3T3 tox 2
O=C(C[C@@H]1CC[C@H]2[C@@H](COC[C@H](O)CN2Cc2cccc(C(F)(F)F)c2)O1)NCc1ccncc1 | . | 77 | . | . | . | .
C[C@@H]1CN([C@H](C)CO)C(=O)c2cc(C#CC3CC3)cnc2O[C@@H]1CN(C)C(=O)c1ccc(F)cc1 | 7 | 75 | . | . | . | .
C[C@@H]1CCCCO[C@H](CN(C)C(=O)Cc2ccccc2)[C@@H](C)CN([C@@H](C)CO)C(=O)c2cc(NC(=O)Nc3ccc4c(c3)OCO4)ccc2O1 | 4 | ? | 109* | 30 | -8 | -3
C/C=C/c1ccc([C@@H]2[C@H](CO)N3CCCCN(C(=O)Nc4ccc(F)cc4)C[C@@H]23)cc1 | 56 | 59 | . | . | . | .
C[C@H]1CN([C@@H](C)CO)C(=O)c2cc(C#Cc3cccc(F)c3)cnc2O[C@@H]1CN(C)C(=O)c1ccccc1F | 7 | 110* | 101* | 28 | -20 | 0
C[C@@H]1CCCCO[C@@H](CN(C)CC2CC2)[C@@H](C)CN([C@H](C)CO)C(=O)c2cc(NC(=O)Nc3ccc(C(F)(F)F)cc3)ccc2O1 | 0 | 98* | 99* | 107* | 32 | 101*
O=C(C[C@H]1C[C@H]2c3cc(NS(=O)(=O)c4ccccc4)ccc3O[C@H]2[C@@H](CO)O1)N1CCCCC1 | -3 | 39 | . | . | . | .
COc1ccc(NC(=O)N(C)C[C@H]2OCCCC[C@H](C)Oc3ccc(N(C)C)cc3C(=O)N([C@H](C)CO)C[C@@H]2C)cc1 | 0 | 100* | 60 | 7 | 4 | -8
COc1ccc(CNC(=O)C[C@H]2C[C@@H]3c4cc(NC(=O)C5CCC5)ccc4O[C@@H]3[C@H](CO)O2)cc1 | 4 | 165* | 11 | 9 | 2 | -6
O=C(N[C@H]1CC[C@H](CCNC(=O)C2CCOCC2)O[C@@H]1CO)c1ccccn1 | 1 | -4 | . | . | . | .
CCC(=O)N1CCCCN2[C@H](CO)[C@H](c3ccc(-c4cccc(C#N)c4)cc3)[C@@H]2C1 | 9 | 92 | . | . | . | .
O=S(=O)(c1ccc(F)cc1)N1CCCCN2[C@@H](CO)[C@@H](c3ccc(C#CC4CC4)cc3)[C@@H]2C1 | 46 | 86 | . | . | . | .
